This note sets out measurements from PubChem BioAssay AID686978 (National Center for Advancing Translational Sciences (NCATS), 2013).

Out of some 420,000 compounds screened, about 64,000 (15%) were called active. Not shown: some 27% with an inconclusive outcome. Calls follow the shape of the dose curve; as a rule, active = well fitted inhibition curve with a large enough effect; inconclusive = small, poorly fitted or top-dose-only effect; inactive = flat fitted curve, though single readings scatter. Not all results are given here. Where a call stands in place of a potency, no number is given.
Potency is read from the fitted curve at half-maximal effect.

This assay in a line: qHTS for Inhibitors of human tyrosyl-DNA phosphodiesterase 1 (TDP1): qHTS in cells in absence of CPT. Also: nearly all actives have a fitted effect of over 55% in size. The note with it: DT40 Tdp1-/- hTDP1 cells, no CPT, ATP luminescence, 48 h; activity change, negative = growth inhibition: at 46.2 µM (top of the series). Put shortly:
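DT40 Tdp1-/-;hTDP1 cells, no CPT (DMSO vehicle only), 400 cells/well; compounds pin-transferred; ≥48 hr, 37 °C; CellTiter-Glo 30 min RT dark, luminescence read.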
Regarding `COC(=O)CCC(=O)N1CCCC(CO)(Cc2ccccc2)C1` (stereo not given), the Potency entry is “inactive”. As for `CCOc1ccc2nc(NCCNS(=O)(=O)c3ccccc3)c(C#N)cc2c1`, the entry is “inactive”.

For `CC(Sc1nnc(CNC(=O)c2ccccc2F)n1C)C(=O)Nc1nccs1` (stereo not given), the Potency entry is “inactive”. Consider `COc1ccccc1N1CCN(CC(=O)NCCc2ccc(S(N)(=O)=O)cc2)CC1`, for which the Potency result is “inactive”.

With `CN(C)CCN(C(=O)C1CCCCC1)c1nc2cc3c(cc2s1)OCO3`, the Potency entry was “inactive”. With `O=C(CN1CCN(c2ccccc2F)CC1)c1ccc2c(c1)OCO2`, the Potency entry was “inactive”. With `C/C(=N\NC(=O)Cc1ccc(Cl)cc1)c1ccccn1`, the Potency is 2.31 µM (active). The entry for `CN(CCCNC(=O)CN1C(=O)CC(C)(C)S(=O)(=O)c2ccccc21)C1CCCCC1` is “inactive”; for `c1ccc2c(Nc3ccncc3)nc(-c3ccc4c(c3)OCO4)nc2c1` it is 14.6 µM (active); for `c1c2c(cc3sc(N4CCCCC4)nc13)OCCO2` it is “inactive”. In the case of `O=C(O)CCCn1c(=O)c2cccn2c2ccc(F)cc21`, the Potency is 7.31 µM (active). The entry for `CCCOc1ccc(Cc2c(O)nc(SC)[nH]c2=O)cc1C` is “inactive”; for `c1ccc(-n2nnnc2NC2CCCCCC2)cc1` it is “inactive”. As for `CC(C)(C)C(=O)COC(=O)c1cc(S(=O)(=O)N2CCCCC2)ccc1N1CCOCC1`, the entry is “inactive”; as for `CC(C)=CCCC1(C)C=Cc2c(ccc3c2[nH]c2cc(O)c(C)cc23)O1` (stereo not given), 16.4 µM (active).

Consider `CCN(CC)C(=O)CSc1nc2cc3c(cc2c(=O)n1CCCC(=O)NCc1ccc2c(c1)OCO2)OCO3`, for which the Potency was 16.4 µM (active). For the molecule `CCN(CC(=O)NCc1ccco1)S(=O)(=O)c1ccc(F)cc1`, the Potency entry is “inactive”. As for `Cc1ccc(S(=O)(=O)Nc2ccccc2CNc2c(C)n(C)n(-c3ccccc3)c2=O)cc1`, the entry is “inactive”; as for `Cc1oc(-c2ccccc2F)nc1CS(=O)CC(=O)NCCN1CCCCC1C` (stereo not given), “inactive”; as for `Cc1cccc(C(=O)NCC(=O)OCC(=O)N2CC3(C)CC2CC(C)(C)C3)c1` (stereo not given), “inactive”. As for `CCC1CCCCN1C(=S)Nc1ccc(C(C)=O)cc1` (stereo not given), the entry is “inactive”. As for `Cc1ccc(NC2=C(c3ccc(C(F)(F)F)cc3)C(=O)c3ccccc32)cc1F`, the figure is 8.2 µM (active); as for `CN(C)C(CNC(=O)Cc1ccc([N+](=O)[O-])cc1)c1ccccc1` (stereo not given), “inactive”. With `CCOC(=O)c1c(N)nn(C(=O)c2ccccc2)c1-c1ccccc1`, the Potency result was “inactive”. In the case of `O=S(=O)(NCCc1csc(-c2ccccc2)n1)c1cccnc1`, the Potency entry is “inactive”. As for `O=C(O)c1cnn2c(C(F)(F)F)cc(-c3ccccc3)nc12`, the Potency result was “inactive”. As for `CCc1nnc(NC(=O)CSc2nnc(Cc3ccccc3)n2-c2ccc(OC)cc2)s1`, the entry is “inactive”; as for `Cc1ccc2c(=O)cc(C(=O)NCCc3ccc(S(N)(=O)=O)cc3)oc2c1C`, “inactive”. As for `COc1cccc(NC(=O)Cc2ccc(C)cc2)c1`, the entry is “inactive”; as for `CCc1ccc(NC(=O)C(=O)N/N=C(\C)CC(=O)NCCOC)cc1`, “inactive”; as for `CC(C)(C)NCC(O)COc1cccc2[nH]c(=O)[nH]c12` (stereo not given), “inactive”. `COc1ccccc1CCC(=O)OCC(=O)N1CCN(S(=O)(=O)c2ccc(C)cc2C)CC1`: the Potency was 23.1 µM (active). Consider `Cc1ccc(NC(=O)C2(N3CCC3=O)CCCCC2)cc1`, for which the Potency result is “inactive”.

As to `Cc1ccc(S(=O)(=O)NC(=O)c2cccc(C)c2)cc1`, the Potency result was “inactive”. The entry for `COc1cccc(CNC(=O)C(NS(=O)(=O)c2ccc3nc(C)sc3c2)C(C)C)c1` (stereo not given) is “inactive”; for `CCN(CC)CC1(O)CCN(C(=O)c2ccc(Cl)c(Cl)c2)CC1` it is “inactive”. With `COc1cc(C(=O)OCCCN2CCOCC2)cc(OC)c1OC`, the Potency result is “inactive”.

As to `COc1ccc(CCNC(=O)CCNS(=O)(=O)c2cc(Br)cnc2N)cc1OC`, the Potency entry is “inactive”. Turning to `CN(CC(=O)NC1CCCC1)S(=O)(=O)c1cnc[nH]1`, the Potency entry is “inactive”. Take `O=C(O)c1ccccc1C(=O)NC1=NN(c2ccccc2)CC1`: the Potency entry was “inactive”. As for `CCC(C)CN1CCC(CO)(Cc2ccccc2Cl)CC1` (stereo not given), the entry is “inactive”; as for `CC(CC(=O)N1CCN(S(=O)(=O)c2ccccc2)CC1)n1cncn1` (stereo not given), “inactive”. The entry for `CCOc1ccc(C(=O)Nc2ccc(CN3CCOCC3)cc2)cc1Cl` is “inactive”. The entry for `O=Cc1c(Nc2ccccc2Cl)nc2ccccn2c1=O` is “inactive”. As for `COc1ccc(CCNS(=O)(=O)c2cccc3cccnc23)cc1OC`, the Potency entry was “inactive”. As for `O=C(Cc1ccccn1)c1ccc(O)cc1O`, the entry is “inactive”.

Take `CN(Cc1c(F)cccc1Cl)S(=O)(=O)c1cccs1`: the Potency entry is “inactive”.

As for `Cc1nn(C(C)C(=O)NCCc2ccccc2)c(=O)c2c1sc1ccccc12` (stereo not given), the Potency was 16.4 µM (active). On to `O=C(O)C1=CCCN(CCON=C(c2ccccc2)c2ccccc2)C1`, for which the Potency entry is “inactive”. Consider `CCOC(=O)C1CCN(C(=O)C2CCN(S(=O)(=O)N3CCCC3)CC2)CC1`, for which the Potency result was “inactive”. As for `COc1cc2c(cc1OC)CN(C(=O)c1ccc(S(=O)(=O)N3CCCCCC3)cc1)CC2`, the figure is 14.6 µM (active); as for `COc1ccc(NC(=O)Cn2ncn3c(cc4ccccc43)c2=O)c(OC)c1OC`, “inactive”.

Regarding `CC1CCCN(C(=O)Cn2c(=O)oc3cc(S(=O)(=O)N4CCCCC4C)ccc32)C1` (stereo not given), the Potency result was “inactive”. The figure for `O=C(NCc1ccc(F)cc1)c1cc(C2CCCCN2C(=O)C2CCCCC2)on1` (stereo not given) is 23.1 µM (active); for `NC(=O)C1CCN(C(=O)COc2ccc3c4c(c(=O)oc3c2)CCC4)CC1` it is “inactive”. As for `COCCOCCn1cnc2ccccc21`, the entry is “inactive”; as for `Cc1ccc(S(=O)(=O)N2CC[C@H]3[C@@H](C2)C(=O)C[C@@H](c2ccccc2)N3S(=O)(=O)c2ccc(C)cc2)cc1`, “inactive”; as for `CCC1CN(CCNC(=O)c2cccnc2C)Cc2cc(OC)ccc2O1` (stereo not given), “inactive”. The entry for `COc1ccccc1CNC(=O)COc1ccc(C)nc1[N+](=O)[O-]` is “inactive”; for `Nc1ncnc2c1ncn2[C@@H]1O[C@H](CNC(=O)[C@H](N)Cc2cccnc2)[C@@H](O)[C@H]1O` it is “inactive”. As to `COc1cc(CCN=Cc2ccccc2O)c([N+](=O)[O-])cc1OC`, the Potency entry is “inactive”.

With `C=CCOc1ccc(/C=C/C(=O)OC(C)C(=O)Nc2ccc(NC(C)=O)cc2)cc1` (stereo not given), the Potency entry is “inactive”. As for `O=C(Nc1cccc(Br)c1)C1CC(=O)N(C2CCCC2)C1` (stereo not given), the entry is “inactive”; as for `Cc1coc2cc3oc(=O)c(CCC(=O)O)c(C)c3cc12`, “inactive”; as for `CC(=O)c1ccc(S(=O)(=O)Nc2ccc(C(=O)NCC(c3ccccc3)N(C)C)cc2)cc1` (stereo not given), “inactive”. The entry for `Cc1ccc(CSc2nc(-c3ccccc3)c(C#N)c(=O)[nH]2)cc1` is “inactive”; for `CCN1CCC2(CC1)N=C(c1ccc(F)cc1)C(=S)N2C(=O)c1ccc(C)cc1` it is 5.8 µM (active). As for `CCOc1ccc(CC(=O)NCCc2csc3nc(-c4ccccc4F)nn23)cc1`, the entry is “inactive”; as for `CC(=O)c1cccc(NC(=O)[C@@H](NC(N)=O)C(C)C)c1`, “inactive”; as for `CC(OC(=O)c1cc2ccccc2[nH]1)C(=O)N(C)c1ccccc1` (stereo not given), “inactive”. Consider `CCOc1ccc2nc(N(CCN(C)C)C(=O)c3ccc4ccccc4c3)sc2c1`, for which the Potency result was “inactive”. For the molecule `CC(=O)NS(=O)(=O)c1ccc(NC(=S)NC(=O)C(C)(C)C)cc1`, the Potency entry is “inactive”.

With `O=C(NNc1nc(N2CCCC2)nc(N2CCCC2)n1)c1ccccc1`, the Potency result is “inactive”. As for `Cc1noc(C)c1C(=O)N(CC(=O)NC1CCCC1)Cc1ccccc1F`, the entry is “inactive”; as for `Cc1noc(C)c1NC(=O)Nc1ccc2c(c1)C(=O)N([C@H](C)CO)C[C@H](C)[C@@H](CN(C)C(=O)Nc1ccc(C(F)(F)F)cc1)O2`, “inactive”; as for `CCOc1cccc(-c2nnc(SCC(=O)NC3CC3)n2C)c1`, “inactive”. As for `COc1ccc(S(=O)(=O)N2CCCCC2)cc1C(=O)NC1CCS(=O)(=O)C1` (stereo not given), the entry is “inactive”. In the case of `Cc1cccc(C)c1NC(=O)N1CC=C(n2c(=O)[nH]c3ccccc32)CC1`, the Potency was 20.6 µM (active). For the molecule `CCN(Cc1ccccc1)C(=O)CSc1nc(C)cc2c1C(=O)OC2`, the Potency result is “inactive”. As for `CCn1cc(CNC(=O)c2cc([N+](=O)[O-])c(C)c([N+](=O)[O-])c2)cn1`, the entry is “inactive”; as for `CCOC(=O)Cc1csc(SCc2cc(=O)oc3cc(O)ccc23)n1`, 13 µM (active). Regarding `N#CCC(=O)NC1CCC(CC2CCC(NC(=O)CC#N)CC2)CC1` (stereo not given), the Potency entry is “inactive”. For the molecule `CC1=NCCN1S(=O)(=O)c1ccc(Br)c(C)c1`, the Potency entry is “inactive”. For `CC1CSc2nnc(CCc3ccccc3)n21` (stereo not given), the Potency entry was “inactive”. For the molecule `Cc1ccc(OCC(=O)N/N=C/c2ccncc2)cc1`, the Potency entry is “inactive”. The entry for `COc1cc(Cl)c(C)cc1NC(=O)CSc1nnc(-c2cccnc2)n1Cc1ccco1` is “inactive”; for `Cc1csc(NC(=S)Nc2cccc(Cl)c2)n1` it is 4.61 µM (active). Consider `CC(C)c1nc(CNC(=O)CC2C(=O)NCCN2Cc2cccc(F)c2F)cs1` (stereo not given), for which the Potency entry was “inactive”. As to `COc1ccc(C(=O)N2CCCCC2c2cc(C(=O)Nc3ccc(F)c(Cl)c3)no2)cc1` (stereo not given), the Potency is 23.1 µM (active). Consider `COc1cccc(NC(=S)C(C#N)=C2N(C)c3ccccc3N2C)c1`, for which the Potency result is “inactive”. As to `CCOc1ncccc1C(=O)OCc1cn2cc(Cl)ccc2n1`, the Potency result is “inactive”. Consider `COc1ccc(C(=O)N2CCC[C@@]3(CCN(C(=O)NC(C)C)C3)C2)cc1`, for which the Potency entry was “inactive”. For the molecule `CCOc1ccc(S(=O)(=O)Nc2ccncc2)c(C)c1C`, the Potency result was “inactive”. Regarding `COc1ccc(OC)c(-n2c(-c3ccn[nH]3)n[nH]c2=S)c1`, the Potency result is “inactive”. The figure for `Cc1ccc(C)c(OCC(=O)Nc2sc3c(c2C#N)CCCC3)c1C` is 9.2 µM (active); for `COc1ccc(-c2cc(C(=O)NC(Cc3c[nH]c4ccccc34)C(=O)O)c(C)o2)cc1OC` (stereo not given) it is 29.1 µM (active); for `CCOC(=O)c1c(C)nc2c(c1C)c(=O)oc1ccccc12` it is “inactive”.

With `Cc1cc(NC(=O)Cn2nc(C(F)(F)F)c3c2CCCC3)no1`, the Potency result was “inactive”. For the molecule `CCOc1ccc(C(O)Cn2c(=N)n(CCN3CCCCC3)c3ccccc32)cc1` (stereo not given), the Potency was 23.1 µM (active).

For `COc1ccc(OCC(=O)N2CCN(C(=O)c3cccs3)CC2)cc1`, the Potency entry was “inactive”. Regarding `CCc1cccc(CC)c1NC(=O)Cn1c(=O)c(-c2cc(C)ccc2NC(C)=O)nc2ccccc21`, the Potency result is “inactive”. Take `CCC1(C)CC(=O)NC1=O` (stereo not given): the Potency result was “inactive”. As for `Cc1nn(C)cc1C(=O)Nc1ccccc1Br`, the Potency result is “inactive”. The figure for `CCOc1ccc(NC(=O)c2c(NC(=O)Cc3ccccc3)sc3c2CCC(C)C3)cc1` (stereo not given) is 20.6 µM (active); for `O=C(CCNC(=O)Cn1ccc2ccccc2c1=O)NCCC1=CCCCC1` it is “inactive”.
